These results are taken from the supplement of paper PMC8975748.

Where a name gives a salt, the structure may show the parent alone.

In the assay the test system is Saccharomyces cerevisiae BY4741 SeMeCo community. Put plainly: z-score of subpopulation abundance vs DMSO median, subpopulation auxotrophic for H; higher = larger share of this subpopulation than in DMSO controls. As to conditions: 10 µM; 24 h; SM minimal medium; subpopulation (auxotrophy): H. The method, then: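 Fluorescent four-plasmid SeMeCo (self-establishing metabolically cooperating S. cerevisiae BY4741 community; plasmids pH-mRuby2, pL-mWasabi, pU-eCFP, pM-TagRFP657) was grown 24 h in minimal SM medium with each Selleck FDA-approved drug at 10 µM in 384-well plates. Cells were fixed and imaged by high-content confocal microscopy. For each auxotrophic subpopulation (and the prototroph), a z-score gives the deviation from the DMSO vehicle-control population median.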
Consider `OCCN1CCN(CCCN2c3ccccc3Sc3ccc(C(F)(F)F)cc32)CC1` [Fluphenazine dihydrochloride], for which the “z-score of subpopulation abundance” value turned out to be 1.1.
Take `CC1=C(C(=O)O)N2C(=O)[C@@H](NC(=O)[C@H](N)c3ccc(O)cc3)[C@H]2SC1` [Cefadroxil hydrate]: the “z-score of subpopulation abundance” value was 0.01.
Turning to `C#C[C@]1(O)CC[C@H]2[C@@H]3CCC4=Cc5oncc5C[C@]4(C)[C@H]3CC[C@@]21C` [Danazol], the “z-score of subpopulation abundance” value was -0.48.
To `CCCCOC(=O)c1ccc(O)cc1` [Butylparaben] belongs -1.64; to `CCCCCCCN(CC)CCCC(O)c1ccc(NS(C)(=O)=O)cc1` (stereo not given) [Ibutilide Fumarate], 0.34; to `Cn1cc(C(=O)[C@@H]2CCc3[nH]cnc3C2)c2ccccc21` [Ramosetron Hydrochloride], -0.29.
Then `O=c1ccn(C2CC(O)C(CO)O2)c(=O)[nH]1` (stereo not given) [2-deoxyuridine], with 0.07; and `CCCCOc1ccc(CC(=O)NO)cc1` [Bufexamac], with -0.53; and `CCC1=C(C)CN(C(=O)NCCc2ccc(S(=O)(=O)NC(=O)N[C@H]3CC[C@H](C)CC3)cc2)C1=O` [Glimepiride], with -0.23.
On to `Oc1c(Cl)cc(Cl)cc1Sc1cc(Cl)cc(Cl)c1O` [Bithionol], for which the “z-score of subpopulation abundance” value stood at 6.
To `O=c1[nH]c(=O)n([C@H]2C[C@H](O)[C@@H](CO)O2)cc1/C=C/Br` [Brivudine] belongs -2.5.
For `O=C(O)CCc1nc(-c2ccccc2)c(-c2ccccc2)o1` [Oxaprozin], the “z-score of subpopulation abundance” value was -0.36.
`Cc1ccccc1C(OCCN(C)C)c1ccccc1` (stereo not given) [Orphenadrine Citrate]: the “z-score of subpopulation abundance” value is -0.33.
As to `C#CCN[C@@H]1CCc2ccccc21` [Rasagiline Mesylate], the “z-score of subpopulation abundance” value amounted to 0.22.
Then `CC1(C)[C@H](C(=O)O)N2C(=O)C[C@H]2S1(=O)=O` [Sulbactam sodium], with -0.33; and `CNCc1cc(-c2ccccc2F)n(S(=O)(=O)c2cccnc2)c1` [Vonoprazan Fumarate (TAK-438)], with -0.55; and `CC[C@H](C)C(=O)O[C@H]1C[C@H](O)C=C2C=C[C@H](C)[C@H](CC[C@@H](O)C[C@@H](O)CC(=O)O)[C@H]21` [Pravastatin sodium], with 0.31.
Then `CC[C@@H]([C@H](C)O)n1ncn(-c2ccc(N3CCN(c4ccc(OC[C@@H]5CO[C@@](Cn6cncn6)(c6ccc(F)cc6F)C5)cc4)CC3)cc2)c1=O` [Posaconazole], with 16.6; and `Cc1cc(/C=C/c2ccc3cc(N(C)C)ccc3[n+]2C)c(C)n1-c1ccccc1` [pyrvinium], with -3.04; and `CCCCOc1cc(C(=O)NCCN(CC)CC)c2ccccc2n1` [Dibucaine HCl], with -0.92.
Regarding `CO/N=C1\C[C@]2(C[C@@H]3C[C@@H](C/C=C(\C)C[C@@H](C)/C=C/C=C4\CO[C@@H]5[C@H](O)C(C)=C[C@@H](C(=O)O3)[C@]45O)O2)O[C@H](/C(C)=C/C(C)C)[C@H]1C` [Moxidectin], the “z-score of subpopulation abundance” value was found to be 1.63.
To `CC(C)(C)C(=O)C(Oc1ccc(Cl)cc1)n1ccnc1` (stereo not given) [Climbazole] belongs 2.84; to `Cn1c(=O)c2c(ncn2CC2OCCO2)n(C)c1=O` [Doxofylline], -0.27; to `CCOC(=O)C1=C(C)NC(C)=C(C(=O)OC)C1c1cccc([N+](=O)[O-])c1` (stereo not given) [Nitrendipine], -0.06.
Then `Cc1ccnc(NS(=O)(=O)c2ccc(N)cc2)n1` [Sulfamerazine], with 0.49.
Then `Nc1ccc(S(=O)(=O)Nc2ccnn2-c2ccccc2)cc1` [Sulfaphenazole], with -0.07; and `CCN(CC)C(=O)N1CCN(C)CC1` [Diethylcarbamazine citrate], with -0.57; and `CC1(C)S[C@@H]2[C@H](NC(=O)[C@H](NC(=O)N3CCNC3=O)c3ccccc3)C(=O)N2[C@H]1C(=O)O` [Azlocillin sodium salt], with -0.59.
In the case of `Nc1ccc(S(=O)(=O)Nc2cnc3ccccc3n2)cc1` [Sulfaquinoxaline sodium], the “z-score of subpopulation abundance” value is -1.04.
To `C#C[C@]1(O)CC[C@H]2[C@@H]3CCC4=CC(=O)CC[C@@H]4[C@H]3C(=C)C[C@@]21CC` [Etonogestrel] belongs 0.15.
Then `C[C@H]1O[C@@H](O[C@H]2[C@@H](O)C[C@H](O[C@H]3[C@@H](O)C[C@H](O[C@H]4CC[C@@]5(C)[C@H](CC[C@@H]6[C@@H]5C[C@@H](O)[C@]5(C)[C@@H](C7=CC(=O)OC7)CC[C@]65O)C4)O[C@@H]3C)O[C@@H]2C)C[C@H](O)[C@@H]1O` [Digoxin], with 0.21; and `N[C@@H](C(=O)N[C@@H]1C(=O)N2C(C(=O)O)=C(Cl)CS[C@H]12)c1ccccc1` [Cefaclor], with 0.49; and `CCC[C@@H]1C[C@@H](C(=O)N[C@@H]([C@H]2O[C@H](SC)[C@H](O)[C@@H](O)[C@H]2O)[C@@H](C)O)N(C)C1` [Lincomycin Hydrochloride Monohydrate], with -0.54.
To `O=C(c1ccc(OCCN2CCCCC2)cc1)c1c(-c2ccc(O)cc2)sc2cc(O)ccc12` [Raloxifene] belongs 1.48; to `CN1[C@@H](CC(=O)c2ccccc2)CCC[C@H]1C[C@H](O)c1ccccc1` [Lobeline hydrochloride], -0.65; to `CN1[C@@H]2CC[C@H]1C[C@@H](OC(=O)c1c[nH]c3ccccc13)C2` [Tropisetron], 0.66.
For the compound `CN(C)C(=O)COC(=O)Cc1ccc(OC(=O)c2ccc(NC(=N)N)cc2)cc1` [Camostat Mesilate], the “z-score of subpopulation abundance” value is 0.16.
As to `C[C@@H](O)[C@H]1C(=O)N2C(C(=O)[O-])=C(SC3Cn4cnc[n+]4C3)[C@H](C)[C@H]12` (stereo not given in full) [Biapenem], the “z-score of subpopulation abundance” value is -0.04.
For the compound `C#CCN(C)Cc1ccccc1` [Pargyline hydrochloride], the “z-score of subpopulation abundance” value is -0.83.
Then `C[C@]1(Cn2ccnn2)[C@H](C(=O)O)N2C(=O)C[C@H]2S1(=O)=O` [Tazobactam], with -1.1.
